Screens (PubChem)
ERa coact pot – enhances coactivator binding to human estrogen receptor alpha; TR-FRET ERalpha-LBD/SRC-Cy5 coactivator binding, 2 h; 100 = basal binding, no effect; coactivator binding (% of control), % at 25.6 µM; 1.3% of 86,000 active; AID 639; in the data active = activity above about 200%;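 note: binding measured in presence of low estradiol as agonist stimulus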
Target sequence (P03372 whole entry, looked up, the tested form may be a part): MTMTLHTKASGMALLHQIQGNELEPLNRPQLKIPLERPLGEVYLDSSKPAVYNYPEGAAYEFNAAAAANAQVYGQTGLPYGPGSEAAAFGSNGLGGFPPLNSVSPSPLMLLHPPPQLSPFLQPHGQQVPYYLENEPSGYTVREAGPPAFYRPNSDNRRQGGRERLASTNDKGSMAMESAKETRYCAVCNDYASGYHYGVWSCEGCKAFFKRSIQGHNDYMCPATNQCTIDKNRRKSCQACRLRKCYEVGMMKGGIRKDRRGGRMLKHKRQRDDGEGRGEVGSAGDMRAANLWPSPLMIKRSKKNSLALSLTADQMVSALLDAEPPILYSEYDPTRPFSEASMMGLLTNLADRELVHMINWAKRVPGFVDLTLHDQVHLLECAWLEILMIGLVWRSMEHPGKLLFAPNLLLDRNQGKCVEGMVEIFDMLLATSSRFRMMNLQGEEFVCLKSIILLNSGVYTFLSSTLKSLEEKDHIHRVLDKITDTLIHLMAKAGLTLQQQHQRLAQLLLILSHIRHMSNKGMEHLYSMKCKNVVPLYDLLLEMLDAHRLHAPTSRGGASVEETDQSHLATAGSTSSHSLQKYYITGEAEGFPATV
CD11b adhes enh – increases human CD11b/CD18 adhesion to fibrinogen; K562 CD11b/CD18 adhesion to fibrinogen, ATPlite luminescence; 0.07% of 93,000 active; activation, % at 10 µM; AID 1499; P05107+P11215;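 active = 10 µM primary screen giving 50% or more activity, confirmed by 40% or more on retest at that dose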
Mac1 fbg inh – CD11b/CD18-fibrinogen binding inhibition; inhibition, % at 10 µM; P05107+P11215; 0.54% of 93,000 active; K562 CD11b/CD18 adhesion to fibrinogen, ATPlite luminescence; Mn2+ added to activate the integrin;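 active = primary inhibition of 50% or more at 10 µM, then 40% or more on retest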
ERb coact inh – blocks coactivator binding to human estrogen receptor beta. AID 633. Q92731. 1.3% of 86,000 active. TR-FRET ER-beta LBD / SRC1-Cy5 peptide binding; receptor agonist-loaded with 1 µM estradiol. inhibition, % at 25.6 µM;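 active = compounds whose percent inhibition of the receptor-coactivator binding signal exceeds about 50% in the single-dose screen, limit read from the data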
ERa SRC1 inh – ER-alpha (human) coactivator binding inhibition | AID 629 | TR-FRET ER-alpha LBD / SRC-1 peptide, estradiol-bound | P03372 | 1.7% of 86,000 active | inhibition, % at 25.6 µM; in the data active = inhibition above about 50%
Numbers stand for hits; [ ] = another dose, or the depositor's remark. A selection: hits, their analogues and other compounds. The true share with any hit is near 3.1%.

`O=C(Cn1nnc(-c2ccccc2NC(=O)c2ccco2)n1)NC1CCCCC1` gave ERa coact pot 288.1[fluorescence artefact?], CD11b adhes enh inactive, Mac1 fbg inh inactive, ERb coact inh inactive and ERa SRC1 inh inactive.
For Cc1cc(Cl)ccc1OCC(=O)OC(C)C(=O)N(C)C (centres undefined) the results were ERa coact pot inactive, CD11b adhes enh inactive, Mac1 fbg inh inactive, ERb coact inh 57 and ERa SRC1 inh 51.
O=C(CSc1nnc(-c2ccccn2)n1Cc1ccccc1)Nc1ccc2c(c1)OCO2 was read as ERa coact pot inactive, CD11b adhes enh inactive, Mac1 fbg inh inactive, ERb coact inh inactive and ERa SRC1 inh inactive.
Screening CN=C1CC(SC)=C1c1ccc(C)cc1 returned ERa coact pot inactive, ERb coact inh inactive and ERa SRC1 inh inactive.
Screening COCCn1c(C)cc(C2=NNC(=Nc3ccc(Cl)cc3Cl)SC2)c1C returned ERa coact pot inactive, CD11b adhes enh 82, Mac1 fbg inh inactive, ERb coact inh inactive and ERa SRC1 inh inactive.
Screening Cc1ccc(-c2nnn(CC(=O)Nc3ccccc3N3CCOCC3)n2)cc1 returned ERa coact pot inactive, CD11b adhes enh inactive, Mac1 fbg inh inactive, ERb coact inh inactive and ERa SRC1 inh inactive.
CCN1CCN(C(=O)c2cc3c(=O)oc4ccc(C)cc4c3s2)CC1 was read as ERa coact pot inactive, ERb coact inh inactive and ERa SRC1 inh inactive.
CC1=CN2C(=N)/C(=C\c3cn(CCCOc4ccccc4)c4ccccc34)C(=O)N=C2S1 was read as CD11b adhes enh inactive and Mac1 fbg inh inactive.
O=C(COC(=O)c1cc(S(=O)(=O)N2CCc3ccccc3C2)ccc1Cl)NCc1ccco1 was read as ERa coact pot inactive, CD11b adhes enh inactive, Mac1 fbg inh inactive, ERb coact inh inactive and ERa SRC1 inh inactive.
O=C1c2ccccc2C(=O)N1CCn1nc(Cl)nc1Cl was read as ERa coact pot inactive, CD11b adhes enh inactive, Mac1 fbg inh inactive, ERb coact inh 59[fluorescence artefact?] and ERa SRC1 inh inactive.
For COc1cc(NC(=O)CSc2nc3ccccc3c(=O)n2C)ccc1NC(=O)c1ccco1 the results were ERa coact pot inactive, CD11b adhes enh inactive, Mac1 fbg inh inactive, ERb coact inh inactive and ERa SRC1 inh 62.9.
CCOc1ccc2nc3c(cc2c1)CN(CCOC)C(=NCCOC)S3 was read as ERa coact pot 483[fluorescence artefact?], ERb coact inh inactive and ERa SRC1 inh inactive.
For Cc1onc(-c2ccccc2Cl)c1C(=O)Nc1nnc(-c2cccc([N+](=O)[O-])c2)s1 the results were ERa coact pot inactive, CD11b adhes enh inactive, Mac1 fbg inh 90, ERb coact inh inactive and ERa SRC1 inh inactive.
`O=C(Nc1cccc(Cl)c1Cl)c1ccncc1` gave ERa coact pot inactive, CD11b adhes enh inactive, Mac1 fbg inh inactive, ERb coact inh inactive and ERa SRC1 inh 54[fluorescence artefact?].
Screening Cn1nc(CC(=O)Nc2ccc3c(c2)CCC3)c2ccccc2c1=O returned ERa coact pot inactive, CD11b adhes enh inactive, Mac1 fbg inh inactive, ERb coact inh inactive and ERa SRC1 inh inactive.
Screening O=C(NCc1ccco1)c1cc(-c2cccs2)nc2ccccc12 returned CD11b adhes enh inactive and Mac1 fbg inh inactive.
Screening COc1ccc(CN2CC(C(=O)NCCCN3CCCCCC3)CC2=O)cc1 (centres undefined) returned ERa coact pot 203[fluorescence artefact?], CD11b adhes enh inactive, Mac1 fbg inh inactive, ERb coact inh inactive and ERa SRC1 inh inactive.
COC(=O)c1ccc(COC(=O)c2[nH]c(C)c(C(C)=O)c2C)o1 was read as ERa coact pot inactive, CD11b adhes enh inactive, Mac1 fbg inh 76, ERb coact inh inactive and ERa SRC1 inh inactive.
`CCC(C(=O)OCC(=O)Nc1ccc(SC(F)F)cc1)c1ccccc1` (centres undefined) gave CD11b adhes enh inactive and Mac1 fbg inh inactive.
`O=C(CN1CCN(Cc2ccc(Cl)cc2)C1=O)NCCCN1CCN(c2ccc(F)cc2)CC1` gave ERa coact pot 277[fluorescence artefact?], CD11b adhes enh inactive, Mac1 fbg inh 57, ERb coact inh inactive and ERa SRC1 inh inactive.
Screening Cc1cc(C2=NNC(=NC3CC3)SC2)c(C)n1-c1ccccc1 returned CD11b adhes enh inactive and Mac1 fbg inh 98.
For CN(C)c1ccc(C=Nc2ccccc2)cc1 the results were ERa coact pot inactive, ERb coact inh inactive and ERa SRC1 inh inactive.
Screening CCOC(=O)C1C(c2cccs2)NC(=O)NC1(O)C(F)(F)F (centres undefined) returned ERa coact pot 527[fluorescence artefact?], CD11b adhes enh inactive, Mac1 fbg inh inactive, ERb coact inh inactive and ERa SRC1 inh inactive.
For CCOCCCNC(=O)C(NC(=O)c1cnccn1)c1ccc(C)cc1 (centres undefined) the results were ERa coact pot inactive, CD11b adhes enh inactive, Mac1 fbg inh inactive, ERb coact inh inactive and ERa SRC1 inh inactive.
For O=C(COC(=O)c1ccco1)NCc1ccco1 the results were ERa coact pot inactive, CD11b adhes enh inactive, Mac1 fbg inh inactive, ERb coact inh inactive and ERa SRC1 inh inactive.
Screening CCc1cc(-c2[nH]ncc2-c2ccc3c(c2)OCO3)c(O)cc1O returned ERa coact pot inactive, CD11b adhes enh inactive, Mac1 fbg inh 70, ERb coact inh inactive and ERa SRC1 inh inactive.
`N#Cc1cc2c(=O)n3ccccc3nc2n(CCCn2ccnc2)c1=N` gave ERa coact pot inactive, CD11b adhes enh inactive, Mac1 fbg inh inactive, ERb coact inh 56.5 and ERa SRC1 inh inactive.
`CCNc1ccc(Br)cc(C(=O)/C=C/c2ccc3c(c2)OCO3)c1=O` gave CD11b adhes enh inactive and Mac1 fbg inh inactive.
CC[C@@H](C(=O)n1nc(C)cc1C)[C@H](NS(=O)(=O)c1ccc(C)cc1)c1ccccc1 was read as CD11b adhes enh inactive and Mac1 fbg inh inactive.
Screening CC(=O)c1c(COC(=O)c2ccncc2)nc2ccccc2[n+]1[O-] returned ERa coact pot inactive, CD11b adhes enh inactive, Mac1 fbg inh inactive, ERb coact inh 62[fluorescence artefact?] and ERa SRC1 inh inactive.
`N#Cc1cc2ccccc2nc1SCC(=O)Nc1ccc(S(=O)(=O)N2CCCC2)cc1` gave ERa coact pot 289[fluorescence artefact?], CD11b adhes enh inactive, Mac1 fbg inh inactive, ERb coact inh inactive and ERa SRC1 inh inactive.
For COc1ccc(CN2CC(C(=O)NCCCN3CCN(C)CC3)CC2=O)cc1 (centres undefined) the results were ERa coact pot inactive, CD11b adhes enh inactive, Mac1 fbg inh inactive, ERb coact inh inactive and ERa SRC1 inh inactive.
Screening Cc1onc(-c2c(F)cccc2Cl)c1C(=O)OCC(=O)NCc1ccco1 returned ERa coact pot inactive, CD11b adhes enh inactive, Mac1 fbg inh inactive, ERb coact inh inactive and ERa SRC1 inh 52.
For Cc1occc1C(=O)NCc1ccc2c(c1)OCO2 the results were ERa coact pot inactive, CD11b adhes enh inactive, Mac1 fbg inh inactive, ERb coact inh inactive and ERa SRC1 inh inactive.
`CC(C)CC(=O)Nc1ccc(C(=O)COc2ccc(-c3nnco3)cc2)cc1` gave ERa coact pot inactive, CD11b adhes enh inactive, Mac1 fbg inh inactive, ERb coact inh inactive and ERa SRC1 inh 70.
Screening Cc1ccc(C)c(S(=O)(=O)C(C#N)c2nc3ccccc3nc2N2CCOCC2)c1 (centres undefined) returned ERa coact pot inactive, CD11b adhes enh inactive, Mac1 fbg inh 95, ERb coact inh inactive and ERa SRC1 inh inactive.
Brc1ccc2ncnc(Nc3ccc(N4CCOCC4)cc3)c2c1 was read as ERa coact pot inactive, CD11b adhes enh inactive, Mac1 fbg inh inactive, ERb coact inh 82[fluorescence artefact?] and ERa SRC1 inh 59[fluorescence artefact?].
